Test results reported in PubChem BioAssay (NCATS).
Records with an inconclusive call do not appear. Active and inactive are the calls of the source. Calls follow the shape of the dose curve; as a rule, active = well fitted curve in the direction sought with a large enough effect; inconclusive = small, poorly fitted or top-dose-only effect, or another doubt; inactive = no such curve, though single readings can be large; an effect the other way counts as inactive or inconclusive.

Tests used:
[1] = qHTS of pediatric cancer cell lines to identify multiple opportunities for drug repurposing: Primary screen for LAN-5 cells (AID 1347100); also: potency is read from the fitted curve at half-maximal effect
Outline: (§1)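 Viability after 48 h compound treatment at 37C, 500-1,000 cells/well, read as ATP luminescence with CellTiter-Glo. Primary screens used 11-point (MIPE, 0.78 nM-46 µM) or 8-point (NPC, 0.59 nM-46 µM) final concentrations; follow-up screens used 11-point dilutions.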

[2] = qHTS of pediatric cancer cell lines to identify multiple opportunities for drug repurposing: Primary screen for BT-12 cells (AID 1347101); also: nearly all actives have a fitted effect of over 25% in size; also: potency is read from the fitted curve at half-maximal effect
Outline: (§2)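 Cells (500-1,000/well) rested 5 h, then received compounds for 48 h; metabolically active cells were measured by CellTiter-Glo luminescence. Final concentrations spanned up to 46 µM (MIPE, 11-point) or 0.59 nM-46 µM (NPC, 8-point) in primary screens, 11-point in follow-ups.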

[3] = qHTS of pediatric cancer cell lines to identify multiple opportunities for drug repurposing: Primary screen for Rh18 cells (AID 1347102); also: nearly all actives have a fitted effect of over 65% in size; also: potency is read from the fitted curve at half-maximal effect
Outline: as §1

[4] = qHTS of pediatric cancer cell lines to identify multiple opportunities for drug repurposing: Primary screen for OHS-50 cells (AID 1347103); also: nearly all actives have a fitted effect of over 40% in size; also: potency is read from the fitted curve at half-maximal effect
Outline: as §2

[5] = qHTS of pediatric cancer cell lines to identify multiple opportunities for drug repurposing: Primary screen for RD cells (AID 1347104); also: nearly all actives have a fitted effect of over 55% in size; also: potency is read from the fitted curve at half-maximal effect
Outline: (§3)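 Luminescence from CellTiter-Glo served as readout of metabolically active cells after 48 h compound exposure. Titrations: MIPE 11-point, from 0.78 nM; NPC 8-point, from 0.59 nM (final). Concentration-response curves came straight from the primary screen.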

[6] = qHTS of pediatric cancer cell lines to identify multiple opportunities for drug repurposing: Primary screen for MG 63 (6-TG R) cells (AID 1347105); also: nearly all actives have a fitted effect of over 50% in size; also: potency is read from the fitted curve at half-maximal effect
Outline: as §3

[7] = qHTS of pediatric cancer cell lines to identify multiple opportunities for drug repurposing: Primary screen for control Hh wild type fibroblast cells (AID 1347106);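 also: series mostly up to about 46 µM; a drop in luminescence marks cytotoxicity and a rise apparent proliferation; nearly all actives have a fitted effect of over 55% in size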
Outline: as §1

[8] = qHTS of pediatric cancer cell lines to identify multiple opportunities for drug repurposing: Primary screen for Rh30 cells (AID 1347107); also: nearly all actives have a fitted effect of over 75% in size; also: potency is read from the fitted curve at half-maximal effect
Outline: as §1

[9] = qHTS of pediatric cancer cell lines to identify multiple opportunities for drug repurposing: Primary screen for Rh41 cells (AID 1347108); also: nearly all actives have a fitted effect of over 70% in size; also: potency is read from the fitted curve at half-maximal effect
Outline: as §3

[10] = qHTS of pediatric cancer cell lines to identify multiple opportunities for drug repurposing: Primary screen for NB1643 cells (AID 1347099); also: nearly all actives have a fitted effect of over 50% in size; also: potency is read from the fitted curve at half-maximal effect
Outline: as §3

Measured: Potency

NS(=O)(=O)c1cc(Cl)c(Cl)c(S(N)(=O)=O)c1
inactive: [1] | [2] | [3] | [4] | [5] | [6] | [7] | [8] | [9]

CCOC(=O)N1c2ccc(C(F)(F)F)cc2[C@@H](N(Cc2cc(C(F)(F)F)cc(C(F)(F)F)c2)C(=O)OC)C[C@H]1CC
inactive: [10] | [5] | [6] | [7]
active: [4] 15.3 µM

O=C1CN2Cc3c(ccc(Cl)c3Cl)N=C2N1
inactive: [10] | [6] | [7]
active: [4] 21.7 µM

C=C1[C@H](n2cnc3c(=O)[nH]c(N)nc32)C[C@H](O)[C@H]1CO
active: [4] 8.63 µM
inactive: [10] | [3] | [7] | [8] | [9]

Cc1cccc(Nc2nc(N[C@@H]3CCCC[C@H]3N)ncc2C(N)=O)c1
inactive: [7]
active: [1] 18.7 µM | [2] 30.6 µM | [3] 20.9 µM | [4] 7.69 µM | [5] 16.6 µM | [6] 14.8 µM | [9] 11.8 µM

Cc1ccccc1-n1c(Cn2nc(-c3cccc(O)c3)c3c(N)ncnc32)nc2cccc(C)c2c1=O
inactive: [7] | [8]
active: [10] 0.833 µM | [4] 0.0385 µM | [5] 0.118 µM | [9] 3.72 µM

O=S(=O)(NCCNCC=Cc1ccc(Br)cc1)c1cccc2cnccc12
active: [1] 20.9 µM | [2] 21.7 µM | [3] 16.6 µM | [4] 7.69 µM | [5] 18.7 µM | [6] 14.8 µM
inactive: [7]

CCCC1OC2C[C@@H]3[C@H]4CCC5=CC(=O)C=C[C@]5(C)[C@H]4C(O)C[C@]3(C)[C@]2(C(=O)CO)O1 (stereo partly drawn)
inactive: [4] | [5] | [6] | [7]
active: [10] 20.9 µM

CC[C@H](C)C(=O)O[C@H]1C[C@H](O)C=C2C=C[C@H](C)[C@H](CC[C@@H](O)C[C@@H](O)CC(=O)O)[C@H]21
inactive: [1] | [2] | [3] | [4] | [5] | [6] | [7] | [8] | [9]

NC[C@H]1O[C@H](O[C@@H]2[C@@H](O)[C@@H](O[C@H]3O[C@H](CO)[C@@H](O)[C@H](N)[C@@H]3O)[C@H](N)C[C@@H]2N)[C@H](O)[C@@H](O)[C@H]1O
inactive: [1] | [2] | [3] | [4] | [5] | [6] | [7] | [8] | [9]

Cc1nc(NC(=O)N2CCC[C@@H]2C(N)=O)sc1-c1csc(C(C)(C)C)n1
active: [10] 5.9 µM | [3] 7.43 µM | [4] 1.72 µM | [5] 1.66 µM | [6] 5.9 µM | [8] 14.8 µM | [9] 11.8 µM

CCCCCOC(=O)Nc1nc(=O)n([C@@H]2O[C@H](C)[C@@H](O)C2O)cc1F (stereo partly drawn)
inactive: [1] | [2] | [3] | [4] | [5] | [7] | [8]

C[C@@H]1[C@H](C)CC[C@]2(C(=O)O)CC[C@]3(C)C(=CC[C@@H]4[C@@]5(C)CC[C@H](O)C(C)(C)[C@H]5CC[C@]43C)[C@@H]12
active: [1] 0.303 µM
inactive: [2] | [3] | [5] | [6] | [7] | [8]

CCN(CC)CCCCNc1nc2cc(Cl)c(Cl)cc2nc1-c1ccc(-c2cccs2)s1
active: [1] 26.4 µM | [2] 34.3 µM | [3] 18.7 µM | [4] 19.3 µM | [5] 18.7 µM | [9] 23.5 µM
inactive: [7]

CN(CC=CC#CC(C)(C)C)Cc1cccc2ccccc12
inactive: [1] | [2] | [3] | [4] | [5] | [7] | [8]
